High-throughput results as filed in PubChem.
Most compounds without a hit are left out; they make up all but 3.5% or so of the library.
Mcl-1 Bim block: inhibitors of Bim-Mcl-1 interaction, human | inhibition, % at 10 µM | Bead-based flow cytometry, Bim peptide-Mcl-1 binding | Q07820 | AID 1009 | hit rate 0.1% among 190,000; in the data active = inhibition above about 40%
Mcl1-Bid inh: disrupts binding of human Mcl-1 to Bid peptide | hit rate 0.97% among 220,000 | inhibition, % at 21.7 µM | TR-FRET Mcl-1/Bid-Dy647 peptide binding, 1536-well | Q07820 | AID 1021;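 active = compounds that cut the binding signal by more than half at the single screening dose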;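 note: His-tagged Mcl-1 with europium anti-His antibody binding Bid BH3 peptide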
Hck Nef HTS: inhibitors of human Hck kinase activated by Nef; Recombinant Hck-YEEI plus Nef, Z-Lyte FRET kinase assay; inhibition, % at 20 µM; hit rate 0.68% among 220,000;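 active = Hck-Nef kinase inhibition above about 50%, limit read from the data; inactive = inhibition below that limit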
Target sequence (P08631 whole entry, looked up): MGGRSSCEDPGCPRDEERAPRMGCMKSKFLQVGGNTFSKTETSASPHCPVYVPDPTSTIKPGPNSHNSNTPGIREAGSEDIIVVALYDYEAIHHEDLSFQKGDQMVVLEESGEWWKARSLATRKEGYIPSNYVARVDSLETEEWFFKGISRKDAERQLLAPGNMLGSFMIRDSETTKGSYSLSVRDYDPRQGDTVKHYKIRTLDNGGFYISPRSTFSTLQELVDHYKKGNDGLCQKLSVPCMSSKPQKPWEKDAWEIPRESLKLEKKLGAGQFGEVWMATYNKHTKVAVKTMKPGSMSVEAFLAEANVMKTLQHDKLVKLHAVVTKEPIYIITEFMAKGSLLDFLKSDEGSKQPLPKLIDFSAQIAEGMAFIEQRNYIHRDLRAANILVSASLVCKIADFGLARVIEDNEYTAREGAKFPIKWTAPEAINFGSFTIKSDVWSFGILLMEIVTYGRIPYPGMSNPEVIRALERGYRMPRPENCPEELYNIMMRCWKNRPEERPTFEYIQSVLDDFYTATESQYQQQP
eIF4E 4G PPI: inhibitors of eIF4E and eIF4G interaction in translation initiation; AID 782; TR-FRET eIF4E-eIF4GI(517-606) binding, 2 h; hit rate 0.37% among 220,000; inhibition, % at 21.7 µM; P63073+Q04637;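 active = inhibition above about 30%, limit read from the data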
Mcl1-Noxa inh: disrupts binding of human Mcl-1 to Noxa peptide | inhibition, % at 21.7 µM | AID 1022 | TR-FRET Mcl-1/Noxa peptide binding, 2 h | Q07820 | hit rate 1.5% among 220,000;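 active = compounds that cut the protein-peptide binding signal by more than 50% relative to plate controls in a single-dose test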;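 note: His-tagged Mcl-1 with rhodamine Noxa BH3 peptide and terbium anti-His antibody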
14-3-3 Bad PPI: disrupts binding of bovine 14-3-3 zeta to phospho-Bad peptide; P63103; TR-FRET 14-3-3zeta/Dy647-pBad peptide displacement, 1 h; inhibition, % at 21.7 µM; hit rate 0.71% among 220,000;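 active = inhibition above about 70%, limit read from the data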
Hits are given with their value; [ ] = another dose, or the depositor's remark.

Screening Cc1cccc(NC(=O)CSc2nc(C)c(Cc3ccccc3)c(=O)[nH]2)c1C returned Mcl-1 Bim block inactive, Mcl1-Bid inh inactive, Hck Nef HTS inactive, eIF4E 4G PPI inactive, Mcl1-Noxa inh inactive and 14-3-3 Bad PPI inactive.
Screening CC(=O)N/C(=C\c1ccc(C)cc1)C(=O)O returned Mcl-1 Bim block inactive, Mcl1-Bid inh inactive, Hck Nef HTS inactive, eIF4E 4G PPI inactive, Mcl1-Noxa inh inactive and 14-3-3 Bad PPI inactive.
Screening COc1ccc(S(=O)(=O)NCCc2nnc3ccc(SCc4cccnc4)nn23)cc1 returned Mcl-1 Bim block inactive, Mcl1-Bid inh inactive, Hck Nef HTS inactive, eIF4E 4G PPI inactive, Mcl1-Noxa inh inactive and 14-3-3 Bad PPI inactive.
For COc1cc2c(cc1OC)C1(C)N(CC2)C(C(C)=O)=NN1c1ccc(Cl)cc1 (stereo unspecified) the results were Mcl1-Bid inh inactive, Hck Nef HTS inactive, eIF4E 4G PPI inactive, Mcl1-Noxa inh inactive and 14-3-3 Bad PPI inactive.
`CC(C)c1ccc(NS(=O)(=O)c2ccc3[nH]cc(C(=O)N4CCC(C(N)=O)CC4)c(=O)c3c2)cc1` gave Mcl-1 Bim block inactive, Mcl1-Bid inh 59, Hck Nef HTS inactive, eIF4E 4G PPI inactive, Mcl1-Noxa inh inactive and 14-3-3 Bad PPI 96[fluorescence artefact?].
For Cc1cn2nc(N)c3ccccc3c2n1 the results were Mcl-1 Bim block inactive, Mcl1-Bid inh inactive, Hck Nef HTS inactive, eIF4E 4G PPI inactive, Mcl1-Noxa inh inactive and 14-3-3 Bad PPI inactive.
For Nc1nc[nH]c(=O)c1N=Cc1ccccc1 the results were Mcl1-Bid inh inactive, Hck Nef HTS inactive, eIF4E 4G PPI inactive, Mcl1-Noxa inh inactive and 14-3-3 Bad PPI inactive.
Cc1nc(C)c(C(=O)Nc2nc3c(C)cccc3s2)o1 was read as Mcl-1 Bim block inactive, Mcl1-Bid inh inactive, Hck Nef HTS inactive, eIF4E 4G PPI inactive, Mcl1-Noxa inh 90.6 and 14-3-3 Bad PPI inactive.
Screening CCC(C)C(=O)Nc1ccc(OC)cc1[N+](=O)[O-] (stereo unspecified) returned Mcl-1 Bim block inactive, Mcl1-Bid inh inactive, Hck Nef HTS inactive, eIF4E 4G PPI inactive, Mcl1-Noxa inh inactive and 14-3-3 Bad PPI inactive.
Cc1ccc(C)n1-c1ccccc1N1CCCCC1 was read as Mcl-1 Bim block inactive, Mcl1-Bid inh inactive, Hck Nef HTS inactive, eIF4E 4G PPI inactive, Mcl1-Noxa inh inactive and 14-3-3 Bad PPI inactive.
`Cc1ccc2c(Cl)cc(Cl)c(OCC(=O)NCc3ccco3)c2n1` gave Mcl-1 Bim block inactive, Mcl1-Bid inh inactive, Hck Nef HTS inactive, eIF4E 4G PPI 47[fluorescence artefact?], Mcl1-Noxa inh 94 and 14-3-3 Bad PPI inactive.
`COc1ccc(-c2csc3nc(-c4cccnc4)nc(Cl)c23)cc1OC` gave Mcl-1 Bim block inactive, Mcl1-Bid inh inactive, Hck Nef HTS inactive, eIF4E 4G PPI inactive, Mcl1-Noxa inh 58.2 and 14-3-3 Bad PPI inactive.
`COc1cccc(N/C(SCc2ccccc2C)=C(/C#N)C(=O)NCc2cccs2)c1` gave Mcl-1 Bim block inactive, Mcl1-Bid inh 54.0, Hck Nef HTS inactive, eIF4E 4G PPI inactive, Mcl1-Noxa inh inactive and 14-3-3 Bad PPI inactive.
COC(=O)c1c(NC(=O)CC2Nc3cc(C)c(C)cc3NC2=O)sc(C)c1C (stereo unspecified) was read as Mcl-1 Bim block inactive, Mcl1-Bid inh 61.5, Hck Nef HTS inactive, eIF4E 4G PPI inactive, Mcl1-Noxa inh 64.2 and 14-3-3 Bad PPI inactive.
CCc1ccc(C(CC(=O)c2ccc(Cl)cc2)C(=O)O)cc1 (stereo unspecified) was read as Mcl-1 Bim block inactive, Mcl1-Bid inh 96, Hck Nef HTS inactive, eIF4E 4G PPI inactive, Mcl1-Noxa inh inactive and 14-3-3 Bad PPI inactive.
Screening CN1CCN(S(=O)(=O)c2ccc(N3CCN(S(=O)(=O)/C=C/c4ccccc4)CC3)nc2)CC1 returned Mcl-1 Bim block inactive, Mcl1-Bid inh inactive, Hck Nef HTS inactive, eIF4E 4G PPI inactive, Mcl1-Noxa inh inactive and 14-3-3 Bad PPI 72.
CSc1c(CC(=O)Nc2ccccc2C(F)(F)F)n(Cc2ccccc2)c2ccccc12 was read as Mcl-1 Bim block inactive, Mcl1-Bid inh 58.5, Hck Nef HTS inactive, eIF4E 4G PPI inactive, Mcl1-Noxa inh inactive and 14-3-3 Bad PPI inactive.
For COc1ccc(Cl)cc1Nc1nc(-c2sc(NC(=O)c3ccccc3)nc2C)cs1 the results were Mcl-1 Bim block inactive, Mcl1-Bid inh 70, Hck Nef HTS inactive, eIF4E 4G PPI inactive, Mcl1-Noxa inh inactive and 14-3-3 Bad PPI inactive.
`CC(=O)N1CCCN(Cc2cn(-c3ccc(C)cc3)nc2-c2ccc(F)cc2)CC1` gave Mcl-1 Bim block inactive, Mcl1-Bid inh 56, Hck Nef HTS inactive, eIF4E 4G PPI inactive, Mcl1-Noxa inh inactive and 14-3-3 Bad PPI inactive.
`COc1cc(/C=C/c2nnc3c4ccccc4ncn23)cc(OC)c1OC` gave Mcl-1 Bim block inactive, Mcl1-Bid inh inactive, Hck Nef HTS inactive, eIF4E 4G PPI inactive, Mcl1-Noxa inh 52 and 14-3-3 Bad PPI inactive.
`O=C(OCc1ccccc1)/C(=C/c1ccc(Cl)cc1)NC(=O)c1ccccc1Cl` gave Mcl-1 Bim block inactive, Mcl1-Bid inh inactive, Hck Nef HTS inactive, eIF4E 4G PPI inactive, Mcl1-Noxa inh inactive and 14-3-3 Bad PPI 80.
`COc1ccc(-n2nc3ccccc3n2)cc1` gave Mcl-1 Bim block inactive, Mcl1-Bid inh inactive, Hck Nef HTS inactive, eIF4E 4G PPI inactive, Mcl1-Noxa inh inactive and 14-3-3 Bad PPI inactive.
Screening Nc1[nH][nH]c(=O)c1N=Nc1cccc(Cl)c1 returned Mcl-1 Bim block inactive, Mcl1-Bid inh inactive, Hck Nef HTS inactive, eIF4E 4G PPI inactive, Mcl1-Noxa inh inactive and 14-3-3 Bad PPI inactive.
For N=c1c(C(=O)NCc2ccco2)cc2c(=O)n3ccccc3nc2n1Cc1ccc(Cl)cc1 the results were Mcl-1 Bim block inactive and Hck Nef HTS inactive.
For O=C(CSCc1ccc(Cl)cc1)N/N=C/c1ccc(OCC(=O)Nc2ccccc2)cc1 the results were Mcl-1 Bim block inactive, Mcl1-Bid inh 58, Hck Nef HTS inactive, eIF4E 4G PPI inactive, Mcl1-Noxa inh inactive and 14-3-3 Bad PPI inactive.
Screening Cn1c(-c2cccc3ccccc23)n[nH]c1=S returned Mcl-1 Bim block inactive, Mcl1-Bid inh inactive, Hck Nef HTS inactive, eIF4E 4G PPI inactive, Mcl1-Noxa inh inactive and 14-3-3 Bad PPI inactive.
`C(=N\NCc1ccccc1)/c1ccc2ncccc2c1` gave Mcl1-Bid inh inactive, Hck Nef HTS inactive, eIF4E 4G PPI inactive, Mcl1-Noxa inh inactive and 14-3-3 Bad PPI inactive.
For CCOc1ccc(C(=O)NC(C)(C)CC)cc1 the results were Mcl-1 Bim block inactive, Mcl1-Bid inh inactive, Hck Nef HTS inactive, eIF4E 4G PPI inactive, Mcl1-Noxa inh inactive and 14-3-3 Bad PPI inactive.
Screening COc1ccccc1NC(c1cccnc1)c1ccc2cccnc2c1O (stereo unspecified) returned Mcl-1 Bim block inactive, Mcl1-Bid inh inactive, Hck Nef HTS inactive, eIF4E 4G PPI inactive, Mcl1-Noxa inh 51 and 14-3-3 Bad PPI inactive.
Screening COc1ccc(/C=N/NC(=O)c2ccoc2C)cc1COc1c(C)cccc1C returned Mcl-1 Bim block inactive, Mcl1-Bid inh inactive, Hck Nef HTS inactive, eIF4E 4G PPI inactive, Mcl1-Noxa inh inactive and 14-3-3 Bad PPI inactive.
